A short description of assay [1]: Nuclear factor erythroid 2-related factor 2/antioxidant responsive element (Nrf2/ARE) small molecule agonists: qHTS cell viability counter screen in human keratinocytes (AID 1919968; active = well fitted curve in the direction sought with a large enough effect in the repeat runs; an effect the other way counts as inactive or inconclusive; note: nearly all actives have a fitted effect of over 55% in size). The method, boiled down:
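Seed 1,500 KeratinoSens cells per well, then incubate 5 h at 37 C/5% CO2. Add compounds in DMSO and incubate 23 h. Add CellTiter-Fluor, wait 1 h and read fluorescence.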
(In general: qHTS replaces the single test concentration by a dilution series.)

A short description of assay [2]: Nuclear factor erythroid 2-related factor 2/antioxidant responsive element (Nrf2/ARE) small molecule agonists: luciferase reporter gene qHTS assay in human keratinocytes (AID 1919969). Note: nearly all actives have a fitted effect of over 35% in size. Note: potency is the fitted concentration of half-maximal effect.
Assay [3] concerns the target KiSS-1 receptor (Homo sapiens) (UniProt Q969F8). Put plainly: Human kisspeptin (KISS1R) small molecule agonists, calcium flux assay in KISS1R-HEK293 cells (AID 1920064; active = well fitted curve in the direction sought with a large enough effect in the repeat runs; an effect the other way counts as inactive or inconclusive). Put shortly:
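Cells plated and incubated 18 h; dye added, 1 h at 37 C; compounds in DMSO pinned in; signal read at 480/540 nm every second for 3 min. Each compound tested at 15 concentrations in triplicate.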
A general note: Calcium assays in cells follow changes in intracellular calcium, usually with a dye or a luminescent sensor.

Assay [4] is described as follows: G protein-coupled receptor (GPCR) small molecule agonists, calcium flux assay: HEK293 wild type cell line counter screen (AID 1920065). The method, boiled down:
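Counter-screen of the Tox21 10K library for non-specific calcium release: dye-loaded cells received compounds in DMSO and were monitored by kinetic fluorescence (480/540 nm, 3 min). Fifteen concentrations, run in triplicate.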

Assay [5] is described as follows: p53 small molecule agonists, cell-based qHTS assay with human liver microsomes (AID 1963577).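 Note: p53 response element beta-lactamase reporter cells with liver microsomes plus NADPH.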 The method, boiled down:
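16 h, 37 C exposure of p53RE-bla cells to compounds with human liver microsomes and NADPH (0.5 mg/mL final each); detection via LiveBLAzer mixture, 2 h dark at room temperature.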

Assay [6] is described as follows: p53 small molecule agonists, cell-based qHTS assay with rat liver microsomes (AID 1963578). The method, boiled down:
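With rat liver microsomes and NADPH present (0.5 mg/mL final each), p53RE-bla cells are treated with compound for 16 h at 37 C. LiveBLAzer detection mixture is then applied for 2 h at room temperature in the dark.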

The nature of assay [7]: p53 small molecule agonists, cell-based qHTS assay with human liver microsomes: qHTS cell viability counter screen (AID 1963579). Note: nearly all actives have a fitted effect of over 45% in size. Note: potency is the fitted concentration of half-maximal effect. The method, boiled down: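 In this multiplexed counter screen, the reporter plates were subsequently treated with CellTiter-Glo so that cell viability, reflected by luminescence, could be recorded for p53RE-bla cells dosed 16 h with compounds under microsomal activation (HLM and NADPH).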

Assay [8] can be described thus: p53 small molecule agonists, cell-based qHTS assay with rat liver microsomes: qHTS cell viability counter screen (AID 1963580). Note: nearly all actives have a fitted effect of over 45% in size. Put shortly:
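p53RE-bla HCT-116 cells (4,000/well) rested 5 h at 37 C, then given Tox21 compounds in DMSO with rat liver microsomes (0.5 mg/mL final) plus NADPH (0.5 mg/mL final) for 16 h at 37 C. Viability read by CellTiter-Glo luminescence after 30 min at room temperature.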

Assay [9] is described as follows: p53 small molecule agonists, cell-based qHTS assay: qHTS cell viability counter screen (AID 1963581). Note: nearly all actives have a fitted effect of over 45% in size. The method, boiled down:
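Cells: HCT-116 with p53 response element-driven beta-lactamase. Treatment: 16 h, 37 C, compounds in DMSO. Read: CellTiter-Glo luminescence after 30 min RT.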

Assay [10] is described as follows: p53 small molecule agonists, cell-based qHTS assay (AID 1963582; active = well fitted activation curve with a large enough effect in the signal ratio in the repeat runs, not every such curve was filed as active; the % refers to the signal ratio). The method, boiled down: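 Quantitative HTS in p53RE-bla cells: after a 5 h settling period, compounds delivered in DMSO were left on cells for 16 h at 37 C, and reporter induction was measured as fluorescence following 2 h substrate loading.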
Assay [11] in a line: cAMP Responsive Elements (CRE) small molecule agonists, cell-based qHTS assay (AID 1963590). The method, boiled down:
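Agonist mode qHTS in CRE-bla HEK 293T cells: compounds dosed from DMSO for 3 h at 37 C/5% CO2, followed by LiveBLAzer B/G FRET substrate for 2 h at room temperature.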

The nature of assay [12]: cAMP Responsive Elements (CRE) small molecule antagonists, cell-based qHTS assay (AID 1963591; active = well fitted inhibition curve with a large enough effect in the signal ratio in the repeat runs, not every such curve was filed as active; the % refers to the signal ratio). The method, boiled down:
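Antagonist mode: test compounds are co-incubated with the adenylyl cyclase activator NKH477 (0.25 uM final) on CRE-bla HEK293T cells for 3 h at 37 °C, followed by LiveBLAzer substrate loading.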

Assay [13] has as its target Beta-2 adrenergic receptor (Homo sapiens) (UniProt P07550). Put plainly: Adrenergic beta2 receptor (ADRB2) small molecule antagonists, cell-based qHTS assay (AID 1963592). Note: series mostly up to about 92 µM; nearly all actives have a fitted effect of over 50% in size. The method, boiled down:
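Cells (CHO, stable ADRB2 overexpression) incubated 18-20hr at 37C; compounds added from DMSO; agonist mix (1nM isoproterenol, 100uM IBMX, 25uM Ro-20-1724) added; 0.5hr RT; d2-cAMP and anti-cAMP-cryptate added; 1hr RT; 665/615 nm read.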

The target is the same in assay [14]. Put plainly: Adrenergic beta2 receptor (ADRB2) small molecule agonists, cell-based qHTS assay (AID 1963593).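 Note: CHO cells stably overexpressing human ADRB2.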 The method, boiled down:
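CHO cells stably over-expressing ADRB2 were plated overnight at 37C, then dosed with compounds plus a stimulation mix containing 100uM IBMX and 25uM Ro-20-1724 for 0.5hr at room temperature. cAMP was measured by HTRF competition, 1hr.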

Assay [15] concerns the target D(2) dopamine receptor (Homo sapiens) (UniProt P14416). Kind of assay: Dopamine D2 receptor (DRD2) small molecule agonists, cell-based qHTS assay (AID 1963594). Note: nearly all actives have a fitted effect of over 35% in size. Put shortly:
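HEK293 cells stably expressing DRD2 were cultured 24 h at 37 C, then given Ro20-1724 (0.1 mM final) and compounds for 10 min at room temperature. NKH477 (200nM) was then added for 30 min. cAMP was read by HTRF.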

Assay [16] shares this target. Kind of assay: Dopamine D2 receptor (DRD2) small molecule antagonists, cell-based qHTS assay (AID 1963595; active = well fitted inhibition curve with a large enough effect in the signal ratio in the repeat runs, with a control signal flat; the % refers to the signal ratio). The method, boiled down:
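Readout: HTRF cAMP, cAMP-d2 competing with cellular cAMP for anti-cAMP cryptate, read after 1 h. Cells: DRD2-HEK293. Conditions: 0.1 mM Ro20-1724, 12 nM quinpirole, 200 nM NKH477, 30 min RT.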

In assay [17] the target is 5-hydroxytryptamine receptor 2A (Homo sapiens) (UniProt P28223). Kind of assay: 5-hydroxytryptamine receptor 2A (HTR2A) small molecule antagonists, cell-based qHTS assay (AID 1963586). Note: nearly all actives have a fitted effect of over 45% in size. The method, boiled down:
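Antagonist-mode intracellular calcium assay: DOI (4 nM) added after 5 min compound pre-incubation at room temperature to dye-loaded HTR2A-CHO cells. Fluorescence followed for 3 min, sampled every second.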

For assay [18] the target is unchanged. Put plainly: 5-hydroxytryptamine receptor 2A (HTR2A) small molecule agonists, cell-based qHTS assay (AID 1963587). Note: nearly all actives have a fitted effect of over 30% in size. Put shortly:
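HTR2A-CHO cells, plated 18 h at 37 C/5% CO2, dye-loaded 1 h at 37 C; compounds in DMSO added by pin tool (agonist mode). Intracellular calcium flux read as kinetic fluorescence on FDSS over 2 min at 1 s intervals.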

Assay [19] deals with Muscarinic acetylcholine receptor M1 (Homo sapiens) (UniProt P11229). Kind of assay: Cholinergic receptor muscarinic 1 (CHRM1) small molecule antagonists, cell-based qHTS assay (AID 1963588). Note: nearly all actives have a fitted effect of over 40% in size. Put shortly:
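CHRM1-CHO calcium-flux assay, antagonist mode. Cells were seeded 18 h, dye-loaded 1 h at 37 C and given compound for 5 min at RT, then acetylcholine was added at 50nM. FDSS fluorescence was read 3 min; 15 concentrations, three runs.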

For assay [20] the target is unchanged. Kind of assay: Cholinergic receptor muscarinic 1 (CHRM1) small molecule agonists, cell-based qHTS assay (AID 1963589). Note: nearly all actives have a fitted effect of over 35% in size. The method, boiled down:
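Agonist-mode qHTS in CHO cells stably carrying human muscarinic M1. Intracellular calcium is tracked by fluorescence every second after compound transfer; each compound runs at 15 concentrations in three independent runs.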

Several values for one entry are separate records, joined by “and”; a condition that tells them apart may be missing. Equal values may be shown once. Records with an inconclusive call do not appear. The source holds several records for some structures; these can differ, active in one and inactive in another. Activity calls are given as the source filed them. Unless noted, calls come from the whole dose curve.

Chain of 5-hydroxytryptamine receptor 2A (Homo sapiens) (P28223 whole entry, looked up): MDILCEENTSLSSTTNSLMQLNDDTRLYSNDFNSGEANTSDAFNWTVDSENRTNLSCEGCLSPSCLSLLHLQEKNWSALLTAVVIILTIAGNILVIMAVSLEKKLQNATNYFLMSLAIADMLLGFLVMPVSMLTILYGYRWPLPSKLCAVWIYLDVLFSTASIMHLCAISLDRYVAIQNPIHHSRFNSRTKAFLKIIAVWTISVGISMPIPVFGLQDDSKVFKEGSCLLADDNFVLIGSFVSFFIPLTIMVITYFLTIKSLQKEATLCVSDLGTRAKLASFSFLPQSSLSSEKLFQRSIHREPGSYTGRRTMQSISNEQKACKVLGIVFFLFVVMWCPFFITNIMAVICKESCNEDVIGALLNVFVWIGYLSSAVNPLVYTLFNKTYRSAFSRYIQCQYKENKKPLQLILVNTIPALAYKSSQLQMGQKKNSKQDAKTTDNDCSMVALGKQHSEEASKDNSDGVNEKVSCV
Chain of KiSS-1 receptor (Homo sapiens) (Q969F8 whole entry, looked up): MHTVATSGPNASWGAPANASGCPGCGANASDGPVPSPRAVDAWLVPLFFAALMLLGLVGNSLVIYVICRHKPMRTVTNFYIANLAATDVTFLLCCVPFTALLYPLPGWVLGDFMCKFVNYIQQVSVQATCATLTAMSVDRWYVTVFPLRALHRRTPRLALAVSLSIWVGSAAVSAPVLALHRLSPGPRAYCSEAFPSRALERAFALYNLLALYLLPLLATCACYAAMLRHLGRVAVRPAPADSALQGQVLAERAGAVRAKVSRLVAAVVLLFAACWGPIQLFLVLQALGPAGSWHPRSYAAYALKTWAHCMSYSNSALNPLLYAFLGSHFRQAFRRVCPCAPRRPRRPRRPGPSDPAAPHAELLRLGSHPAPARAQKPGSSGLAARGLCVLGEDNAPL
Chain of Muscarinic acetylcholine receptor M1 (Homo sapiens) (P11229 whole entry, looked up): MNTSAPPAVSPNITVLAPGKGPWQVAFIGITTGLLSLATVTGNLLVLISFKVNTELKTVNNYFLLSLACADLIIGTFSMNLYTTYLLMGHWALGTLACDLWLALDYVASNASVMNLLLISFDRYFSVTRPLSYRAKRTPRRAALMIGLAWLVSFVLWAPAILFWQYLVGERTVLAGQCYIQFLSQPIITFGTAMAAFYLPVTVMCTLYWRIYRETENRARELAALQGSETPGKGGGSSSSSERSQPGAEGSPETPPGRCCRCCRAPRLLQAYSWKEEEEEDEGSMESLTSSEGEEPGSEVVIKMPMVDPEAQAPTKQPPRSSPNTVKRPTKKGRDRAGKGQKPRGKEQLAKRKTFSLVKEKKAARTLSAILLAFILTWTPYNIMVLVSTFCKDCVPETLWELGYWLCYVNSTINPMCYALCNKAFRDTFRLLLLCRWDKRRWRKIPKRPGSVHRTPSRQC
Chain of Beta-2 adrenergic receptor (Homo sapiens) (P07550 whole entry, looked up): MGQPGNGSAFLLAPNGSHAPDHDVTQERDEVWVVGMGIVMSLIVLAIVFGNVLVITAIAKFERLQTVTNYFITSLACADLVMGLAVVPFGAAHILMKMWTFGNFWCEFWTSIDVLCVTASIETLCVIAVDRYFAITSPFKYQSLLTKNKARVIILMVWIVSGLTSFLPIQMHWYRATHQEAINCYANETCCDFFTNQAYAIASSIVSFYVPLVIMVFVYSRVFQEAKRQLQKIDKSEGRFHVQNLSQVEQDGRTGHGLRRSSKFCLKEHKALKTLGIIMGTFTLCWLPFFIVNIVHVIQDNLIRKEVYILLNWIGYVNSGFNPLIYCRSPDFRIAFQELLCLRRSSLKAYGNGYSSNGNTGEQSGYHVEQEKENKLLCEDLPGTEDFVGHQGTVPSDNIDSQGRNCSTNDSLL
Chain of D(2) dopamine receptor (Homo sapiens) (P14416 whole entry, looked up): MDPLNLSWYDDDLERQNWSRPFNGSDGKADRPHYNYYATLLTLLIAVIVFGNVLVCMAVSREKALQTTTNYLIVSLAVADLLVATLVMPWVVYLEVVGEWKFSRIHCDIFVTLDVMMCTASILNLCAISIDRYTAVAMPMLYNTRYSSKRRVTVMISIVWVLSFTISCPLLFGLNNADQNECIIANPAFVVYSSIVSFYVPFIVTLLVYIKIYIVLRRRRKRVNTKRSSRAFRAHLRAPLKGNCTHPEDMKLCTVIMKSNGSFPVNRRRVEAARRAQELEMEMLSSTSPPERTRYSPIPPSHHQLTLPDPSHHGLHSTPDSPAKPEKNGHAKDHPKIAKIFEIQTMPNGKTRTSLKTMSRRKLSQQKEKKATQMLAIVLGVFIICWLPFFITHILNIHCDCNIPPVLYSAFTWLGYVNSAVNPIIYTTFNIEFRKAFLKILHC

For `COC(=O)c1ccccc1O`, the Potency result in assay [1], in [3], in assay [4], in assay [5], in [6] and in assay [7] was “inactive” throughout. The Potency entry in assay [8], in assay [9], in assay [10], in [11], in [12] and in assay [13] was “inactive” each time. Besides, the Potency result in [14], in assay [15] and in assay [16] was “inactive” throughout. The Potency in [2] is 68.7 µM (active) and inactive.
As to `Cc1ccc(S(=O)(=O)N=C=O)cc1`, the Potency result in [1], in assay [2], in [3], in assay [4], in assay [5] and in assay [6] was “inactive” each time. In addition, the Potency result in assay [7], in assay [9], in assay [10], in assay [17], in assay [18] and in assay [19] was “inactive” each time. In addition, the Potency result in [11], in assay [12], in assay [13], in assay [15] and in assay [16] was “inactive” each time.
Consider `c1ccc(Nc2ccccc2)cc1`, for which the Potency entry in [1], in assay [3], in assay [4], in assay [5], in [6] and in [8] was “inactive” each time. Further, the Potency entry in assay [9], in assay [10], in [17], in assay [18], in [19] and in assay [20] was “inactive” throughout. For the same molecule, the Potency entry in [13], in [15] and in assay [16] was “inactive” each time. Besides, the Potency in assay [2] was 61.1 µM (active) and inactive.
On to `C/C=C/c1ccc(OCC)c(O)c1`, for which the Potency result in assay [1], in assay [2], in [3], in [4], in assay [5] and in assay [6] was “inactive” each time. Further, the Potency entry in [7], in [9], in [10], in [17], in assay [18] and in assay [19] was “inactive” in each case. In addition, the Potency entry in assay [20], in [11], in assay [12], in assay [14] and in assay [15] was “inactive” in each case.
With `CC1=CC(C)(C)Nc2ccccc21`, the Potency entry in [1], in assay [2], in assay [3], in assay [4], in assay [5] and in assay [6] was “inactive” each time. Further, the Potency result in assay [7], in assay [8], in assay [9], in assay [17], in [18] and in assay [19] was “inactive” throughout. Also, the Potency result in [20], in assay [11], in [12], in [14], in assay [15] and in assay [16] was “inactive” throughout.
In the case of `Cc1cccc(Nc2cc(Cl)nc(SCC(=O)O)n2)c1C`, the Potency entry in assay [1], in assay [2], in assay [3], in assay [4], in assay [5] and in assay [6] was “inactive” throughout. The Potency entry in [7], in [8], in [13], in [14], in assay [15] and in assay [16] was “inactive” throughout.
`Cc1ccc(O)c(-n2nc3ccccc3n2)c1`: the Potency entry in assay [1], in assay [3], in assay [4], in assay [5], in [6] and in [8] was “inactive” each time. In addition, the Potency result in assay [9], in assay [10], in assay [17], in [19], in [20] and in assay [11] was “inactive” each time. Besides, the Potency result in assay [12], in assay [13], in assay [14], in assay [15] and in assay [16] was “inactive” each time. Further, the Potency is 60.6 µM (active) and 27.3 µM (active) and 5.96 µM (active) in [2]; 50.9 µM (active) and inactive in assay [7].

The record behind these values is PubChem BioAssay (Tox21).
